An excerpt weighted towards active compounds, which were near 2.8% of everything screened.
PAFAH1B2 inh: PAFAH1B2 enzyme inhibitors, primary screen, biochemical, fluorescence polarization, human | recombinant PAFAH1B2, FP-rhodamine activity probe | AID 492953, 2010 | 1.2% of 340,000 active | inhibition, % at 3.39 µM;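 active = inhibition above the mean of all tested compounds plus 3 SD, cut at about 24% in these data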;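 note: 0% = enzyme with DMSO and 100% = wells lacking PAFAH1B2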
HTRA1 inhibitor: HTRA1 serine protease inhibitors, primary screen, biochemical, fluorescence polarization, HTS; inhibition, % at 5.96 µM; recombinant HTRA1, FP-rhodamine activity-based probe; AID 504803, 2011; 0.5% of 340,000 active; in the data active = inhibition above about 36%;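 note: 0% = enzyme with DMSO and 100% = wells lacking enzyme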
Target sequence (Q92743 whole entry, looked up): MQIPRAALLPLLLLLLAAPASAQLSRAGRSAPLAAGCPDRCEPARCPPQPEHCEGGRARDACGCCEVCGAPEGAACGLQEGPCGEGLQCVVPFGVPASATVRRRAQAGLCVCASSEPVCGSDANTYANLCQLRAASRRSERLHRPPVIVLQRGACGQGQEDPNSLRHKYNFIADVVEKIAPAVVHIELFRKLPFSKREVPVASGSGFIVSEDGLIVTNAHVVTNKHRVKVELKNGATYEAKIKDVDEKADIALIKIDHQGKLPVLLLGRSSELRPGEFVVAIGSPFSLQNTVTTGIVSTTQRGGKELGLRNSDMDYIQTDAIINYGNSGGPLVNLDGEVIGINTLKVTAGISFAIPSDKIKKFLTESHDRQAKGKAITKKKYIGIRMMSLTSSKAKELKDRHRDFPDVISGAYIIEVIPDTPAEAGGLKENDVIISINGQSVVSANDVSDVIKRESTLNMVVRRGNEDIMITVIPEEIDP
pPAFAH FP inh: pPAFAH enzyme inhibitors, primary screen, biochemical, fluorescence polarization, human; Platelet-activating factor acetylhydrolase (Homo sapiens), Q13093; recombinant pPAFAH, FP-rhodamine probe fluorescence polarization; inhibition, % at 3.39 µM; 1.5% of 330,000 active;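 active = inhibition above the mean inhibition across the screen plus 3 SD, cut at about 25% in these data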;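 note: inhibitors block binding of the rhodamine activity-based probe so polarization drops; 0% = enzyme with DMSO and 100% = wells lacking pPAFAH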
DAGLB inh: DAGLB lipase inhibitors, primary screen, biochemical, fluorescence, HTS | inhibition, % at 5.17 µM | HEK293T DAGLB membrane lysate, EnzChek fluorogenic substrate | 0.059% of 340,000 active | AID 504411, 2011; in the data active = inhibition above about 34%;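 note: 0% = enzyme with vehicle and 100% = wells lacking enzyme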
PAFAH1B3 FP inh: PAFAH1B3 enzyme inhibitors, primary screen, biochemical, fluorescence polarization, human. Platelet-activating factor acetylhydrolase IB subunit alpha1 (Homo sapiens), Q15102. AID 492972, 2010. 0.28% of 340,000 active. inhibition, % at 3.39 µM. recombinant PAFAH1B3, FP-rhodamine probe;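 active = inhibition above the screen-wide average of all tested compounds plus 3 SD, cut at about 25% in these data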;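 note: 0% = enzyme with DMSO only and 100% = wells lacking PAFAH1B3 protein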
PAFAH2 inh: PAFAH2 enzyme inhibitors, primary screen, biochemical, fluorescence polarization, human; Platelet-activating factor acetylhydrolase 2, cytoplasmic (Homo sapiens), Q99487; recombinant PAFAH2, FP-rhodamine activity probe; inhibition, % at 3.39 µM; 0.99% of 340,000 active;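 active = inhibition above the mean over all tested compounds plus 3 SD, cut at about 30% in these data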;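 note: inhibitors block probe labeling of enzyme so polarization drops; 0% = enzyme with DMSO and 100% = wells lacking PAFAH2 protein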
PAFAH2 confirm: PAFAH2 enzyme inhibitors, confirmation, biochemical, fluorescence polarization, human | inhibition, % at 3.39 µM | AID 493030, 2011 | 65% of 2,300 active | shares compounds with PAFAH2 inh | recombinant PAFAH2, FP-rhodamine activity probe;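 active = mean inhibition over three repeats above a set limit taken from the earlier primary screen, cut at about 30% in these data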;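 note: inhibitor blocks binding of rhodamine activity probe so polarization falls; 0% = enzyme with DMSO and 100% = wells lacking PAFAH2 protein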
* hit, by the source's call; . = not tested or not shown.

SMILES	PAFAH1B2 inh	HTRA1 inhibitor	pPAFAH FP inh	DAGLB inh	PAFAH1B3 FP inh	PAFAH2 inh	PAFAH2 confirm
O=C(CCN1C(=O)[C@@H]2Cc3ccccc3CN2C1=O)N[C@H](C(=O)O)c1ccccc1	1	2	-1	-1	1	-1	.
COc1ccc(C(=O)OCC(=O)Nc2cccc(S(=O)(=O)N3CCCCCC3)c2)cc1[N+](=O)[O-]	-4	-27	.	-1	-2	38*	26
CC(C)=CC(=O)OCC(=O)Nc1ccccc1Cl	6	-4	8	-2	5	51*	40*
CCOc1ccc(OCCC(=O)Nc2ccccc2C(=O)NC2CC2)cc1	.	5	.	-4	.	.	.
O=C(COC(=O)C12CC3CC(CC(C3)C1)C2)Nc1ccccc1F	11	-10	11	-8	12	40*	29
COc1ccccc1N1CCN(Cc2ccc(OC)c(OC)c2OC)CC1	3	2	4	-3	2	7	.
Cc1[nH][nH]c(=O)c1C(c1ccc(-c2ccc(F)cc2)o1)c1c(C)[nH][nH]c1=O	9	1	-3	4	15	7	.
O=C(COC(=O)c1cccnc1Cl)Nc1ccc2c(c1)OCO2	3	21	5	2	14	75*	60*
CCN(CC)S(=O)(=O)c1cccc(NC(=O)COC(=O)c2cc(C)oc2C)c1	-4	-12	4	-2	-3	39*	39*
NC(=O)c1sc2nc3c(c(-c4ccco4)c2c1N)CCC3	9	26	20	0	24	44*	7
CC1(OC(=O)c2ccc(Cl)nc2)C(=O)C=C2C=C3CCCN3C=C2C1=O (stereo not given)	11	13	15	-1	14	12	.
CCC1CN(S(=O)(=O)c2ccc3c(c2)NC(=O)CC(=O)N3)c2cc(Cl)ccc2O1 (stereo not given)	11	-24	2	6	5	45*	20
O=C(C[C@H]1C/C=C\CC[C@H](Cc2ccc(F)cc2)C(=O)OC[C@@H]2CCCN2C1=O)N[C@H](CO)Cc1ccccc1	4	0	6	2	12	-2	.
CC(C)c1nc2sc3c(SCCN(C)C)ncnc3c2c2c1CCC2	11	2	.	0	-2	-2	.
COc1cccc(-c2nnc3sc(-c4ccccc4)nn23)c1	2	-2	3	-11	7	6	.
Cc1cc(C)c(S(=O)(=O)NCc2nc3nc(C)cc(C)n3n2)c(C)c1	4	3	3	3	-3	1	.
COCCN(CC1CCCN(C2Cc3ccccc3C2)C1)C(=O)CSC (stereo not given)	2	-1	-2	0	1	37*	23
O=C(COC(=O)c1cccc(S(=O)(=O)N2CCCCCC2)c1)Nc1ccccc1C(F)(F)F	2	-4	18	-7	0	58*	36*
O=C(COC(=O)C1CC2C=CC1C2)Nc1cccc(S(=O)(=O)N2CCOCC2)c1 (stereo not given)	4	-3	6	-4	1	41*	28
CC1CCCCC1NC(=O)COC(=O)/C=C/c1ccc2c(c1)OCO2 (stereo not given)	6	13	12	-3	5	79*	84*
CCc1ccc(NC(=O)COC(=O)/C=C/c2ccco2)cc1	2	-6	15	-6	3	73*	73*
O=C(Nc1ccc(Cl)cc1)Nc1ccc(N2CCOCC2)cc1	2	8	11	4	8	-4	.
O=C1c2cc(Br)ccc2OC2C=CC=CC12 (stereo not given)	1	-6	2	-6	5	-3	.
COc1ccccc1C(=O)OCC(=O)NC1CCCC1	11	4	5	-3	6	38*	22
O=c1oc(/C=C/c2ccco2)nc2sc3c(c12)CCC3	0	13	7	1	-3	55*	26
SMILES	PAFAH1B2 inh	HTRA1 inhibitor	pPAFAH FP inh	DAGLB inh	PAFAH1B3 FP inh	PAFAH2 inh	PAFAH2 confirm
CCOC(=O)N1CCN(C(=O)c2ccccc2NC(=O)c2ccc(Br)cc2)CC1	2	-6	-4	-4	-2	44*	26
Cc1c(Br)c([N+](=O)[O-])nn1CC(=O)Nc1cccc2nonc12	-3	-3	15	2	3	8	.
O=c1oc(-c2ccccc2NS(=O)(=O)c2ccccc2)nc2ccccc12	5	-40	-6	5	-1	77*	67*
CCOC(=O)c1cc(-c2ccccc2)sc1NC(=O)c1ccc(OC)cc1	.	.	-1	.	.	.	.
CC1CNC(=S)N(c2ccc(F)cc2)C1=O (stereo not given)	6	-2	.	1	5	4	.
CC(C)CCN1C(=O)c2ccc(C(=O)Nc3ccccc3C(=O)O)cc2C1=O	2	-12	.	8	1	40*	20
N#C/C(=C\c1ccc(O)c(O)c1)S(=O)(=O)c1ccccc1	14	31	11	24	17	64*	49*
O=C(Nc1nc(-c2ccccc2)cs1)NC1CCCCC1	6	-28	0	-1	4	30*	1
C=CCNC(=S)NNc1nc2sc3c(c2c(=O)[nH]1)CC(C)(C)OC3	3	2	-4	-1	0	-3	.
CC(=O)Oc1ccc2c(=O)oc(-c3ccccc3)nc2c1	-2	-4	1	2	9	41*	40*
NS(=O)(=O)c1cccc(NC(=O)COC(=O)c2ccc(S(=O)(=O)N3CCOCC3)cc2)c1	-4	-5	.	-2	-4	10	.
COC(c1ccc(Cl)cc1)(c1ccc(Cl)cc1)C(Oc1nc(C)cc(C)n1)C(=O)O (stereo not given)	6	-3	-2	9	8	6	.
CC(C)c1ccc2[nH]c3c(c2c1)[C@@H]1CCN2C(=O)CCC[C@H](C3)[C@H]12	-3	5	18	3	8	-19	.
COc1cccc(C(=O)O/N=C(\N)CS(=O)(=O)c2ccccc2)c1	-2	3	21	3	1	64*	45*
O=C(COC(=O)c1ccccc1)Nc1ccccc1Br	-2	-1	10	-4	-7	36*	25
O=C(COC(=O)c1ccco1)NCCc1ccc(Cl)cc1	7	-6	-2	1	8	49*	31*
Cc1cccc(C(=O)Nc2ccc(C(=O)N3CCCCC3C)cc2)c1 (stereo not given)	4	-26	2	-1	9	3	.
CCOC(=O)C1c2cccc(O)c2CCN1C(C)=O (stereo not given)	.	6	.	0	.	.	.
Cc1cc(NC(=O)CSCC(=O)N(C)Cc2ccc(Cl)cc2Cl)no1	0	-8	5	0	3	1	.

Bioassay records from PubChem BioAssay.
